Consider 26 molecules from PubChem BioAssay (NCI).

Assay in all cases: NCI-60 one-dose screen, 48 h (100 = growth as untreated, 0 = no growth, -100 = all killed)
Settings in all cases: 10 µM unless noted

Experiment [1] deals with SK-MEL-2 melanoma.
The subject of experiment [2] is EKVX NSCLC.
The subject of experiment [3] is SN12C renal.
In experiment [4] the test system is UO-31 renal.
In experiment [5] the test system is TK-10 renal.
In experiment [6] the test system is ACHN renal.
For experiment [7], the system named is CAKI-1 renal.
Experiment [8] concerns A498 renal.
Experiment [9] has as its system CCRF-CEM leukemia.
Experiment [10] relates to MOLT-4 leukemia.

Each structure is given as a SMILES string. The panel holds about 83,000 compounds, 20% with a hit somewhere; the sample as a whole holds those more often.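 Assay: single dose, 48 h. Readout: percent growth (0 = no net growth; negative = cell death). Active: <10.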 Values without a mark were called inactive. Calls of active or inactive are those of the source.

In the case of `C#COc1cccc(Nc2ncnc3cc(NC(=O)[C@@H](C)Cl)ccc23)c1`, the growth in experiment [1] was 27.4% [6.25 µM]; in experiment [2] it was 36.7% [6.25 µM]; in experiment [3], 22% [6.25 µM]; in experiment [4], 29.2% [6.25 µM]; in experiment [5] it was 10.6% [6.25 µM]; in [6], 20.8% [6.25 µM]. Besides, the results for the growth in experiment [7], in [8] and in [9] were 19.4% [6.25 µM], 11.8% [6.25 µM] and 3.09% [6.25 µM] (active), respectively.
For the molecule `CCOC(=O)c1[nH]c2c(c1C)-c1[nH]c(=O)c(S(=O)(=O)c3ccccc3)cc1SC2`, the growth in experiment [1] was 56.4% [100 µM]; in experiment [2], 8.42% [100 µM] (active); in experiment [3], 59.5% [100 µM]; in [4], 54.2% [100 µM]; in experiment [5] it was 13.1% [100 µM]; in experiment [6] it was 20.9% [100 µM]. The growth is 16.2% [100 µM] in [7], 21.4% [100 µM] in experiment [8] and 52.1% [100 µM] in experiment [9].
Regarding `CCN1CCN(CCNc2nccc(-c3c(-c4ccc(F)c(OC)c4)nc4sccn34)n2)S1(=O)=O`, the growth is 37.7% in experiment [1]; 88.5% in experiment [2]; 70.8% in experiment [3]; 86.9% in [4]; 118% in experiment [5]; 59.6% in experiment [6]. In addition, the growth in experiment [7] was 77.5%; in experiment [8] it was 102%; in [9], 59.5%.
Turning to `O=C1/C(=C/c2ccccn2)NC(=S)N1c1ccccc1Cl`, the growth is 119% in experiment [1]; 75% in experiment [2]; 58.1% in [3]; 36.4% in [4]; 79.9% in [5]; 53.3% in experiment [6]. Moreover, the growth in experiment [7] was 66%; in experiment [8], 89.5%; in experiment [9], 9.35% (active).
For the molecule `C#CCNC(=O)[C@]1(C)CCC[C@@]2(C)[C@H]1CC=C1C=C(C(C)C)CC[C@@H]12`, the growth in [1] is 95.9%; in [2], 94.6%; in [3], 96.7%; in [4] it was 88.8%; in experiment [5] it was 99.7%; in experiment [6], 106%. In addition, the results for the growth in experiment [7], in experiment [8] and in experiment [9] were 87.9%, 102% and 110%, respectively.
Regarding `CS(=O)(=O)c1nnc(-c2ccccc2)s1`, the growth is 112% in [1]; 109% in [2]; 105% in [3]; -71.4% (active) in experiment [4]; 113% in [5]; 83.9% in [6]. In addition, the values for the growth in [7], in experiment [8] and in [9] were 94.9%, 91.4% and 76.5%, respectively.
For the molecule `CN(Cc1cnc2nc(N)nc(N)c2n1)c1ccc(C(=O)NC(CCC(=O)O)C(=O)O)cc1Br` (centres undefined), the growth was 67.4% in experiment [1]; 67.6% in experiment [2]; 26% in experiment [3]; 38.8% in experiment [4]; 50.4% in experiment [5]; 15.8% in [6]. For the same molecule, the growth in experiment [7] was 19%; in experiment [8] it was 76.4%; in experiment [9], 37.9%.
Take `CC1C(/C=N/NC(N)=S)C(C#N)(C#N)C1(C#N)C#N` (centres undefined): the growth in [1] is 114%; in [2], 104%; in experiment [3], 105%; in experiment [4] it was 82.4%; in experiment [5] it was 118%; in experiment [6] it was 103%. Further, the values for the growth in experiment [7], in experiment [8] and in [9] were 91.8%, 103% and 96.5%, respectively.
As to `O=C(CCCCCCN1CC(=O)N2[C@H](c3ccc(Cl)cc3)c3[nH]c4ccccc4c3C[C@@H]2C1=O)NO`, the growth in experiment [1] was 66.1%; in [2], 65.7%; in experiment [3] it was 63.1%; in experiment [4] it was 57.9%; in experiment [5], 55.8%; in experiment [6], 84.4%. Further, the results for the growth in experiment [7], in experiment [8] and in experiment [9] were 65.2%, 78.9% and 25.7%, respectively.
Consider `COc1ccc(C(=O)/C=C/c2ccc(Cl)cc2)cc1S(=O)(=O)Nc1c(N)nc(SC)[nH]c1=O`, for which the growth is 95.8% in experiment [1]; 85.2% in experiment [2]; 16.8% in [3]; 51.6% in experiment [4]; 79.6% in experiment [5]; 82.1% in experiment [6]. Besides, the growth in experiment [7] is 68.5%; in [8], 80.9%; in experiment [9], 9.03% (active).
For `O=C1c2ccccc2C(=O)c2c1cc1c(c2[N+](=O)[O-])OCO1`, the growth in experiment [1] was -30.8% (active); in experiment [2] it was 22.9%; in [3], 13.9%; in experiment [4], -3.07% (active); in [5], -14.8% (active); in [6], -18.6% (active). The growth was 2.82% (active) in [7], -44.9% (active) in [8] and 22.9% in [9].
As to `O=C(Nc1cc(Cl)ccc1O)c1cccc(Nc2ccnc(C(F)(F)F)c2)c1`, the growth in experiment [1] was 56.2%; in [2], 9.67% (active); in experiment [3], 35%; in experiment [4], 25.5%; in experiment [5] it was 46.6%; in experiment [6] it was 27.2%. For the same molecule, the growth is -2.35% (active) in experiment [7], 45.3% in experiment [8], 8.35% (active) in experiment [9] and -41.2% (active) in [10].
`Cn1cc(-c2ccc(-c3cn(C)c4ccc(Cl)cc34)[nH]2)c2cc(Cl)ccc21`: the growth in experiment [1] was -18.9% (active); in [2] it was -89.2% (active); in experiment [3], 7.64% (active); in [4] it was -93.1% (active); in [5], -28.7% (active); in experiment [6], -100% (active). Also, the growth in experiment [7] was 4.42% (active); in experiment [8] it was 48.6%; in experiment [9], -12.9% (active); in experiment [10], 19.1%.
With `Cc1ccc(Cl)cc1NC(=O)c1sc2nc3c(cc2c1N)C(=O)CCC3`, the growth in [1] was 64.5%; in experiment [2] it was 75.3%; in experiment [3], 80.6%; in experiment [4], 83.4%; in [5], 96.6%; in [6], 55.9%. Besides, the growth was 41.4% in [7], 51.2% in experiment [8], 49.2% in experiment [9] and 84.9% in experiment [10].
Turning to `COc1ccc(C#Cc2ccc(=O)oc2-c2cc(OC)c(OC)c(OC)c2)cc1O`, the growth in experiment [1] is 61.6%; in experiment [2] it was 79.8%; in experiment [3], 58%; in experiment [4], 37.9%; in [5], 81.8%; in [6], 62%. Further, the growth in [7] is 22.8%; in experiment [8] it was 56.6%; in [9], 18.5%; in [10], 15.1%.
For `COc1ccc2nc(Cl)c(/C=C3\CC(c4ccccc4)=NN(c4ccccc4)C3=O)cc2c1`, the growth in experiment [1] is 63.4%; in experiment [2], 67.7%; in [3], 72.3%; in [4], 61.7%; in [5], 78.6%; in experiment [6], 18.4%. Moreover, the growth in experiment [7] is 14.5%; in experiment [8], 46.9%; in [9] it was 96.9%; in [10], 79.8%.
Take `COc1ccc2c(c1)c(-c1nc(-c3c[nH]c4ncccc34)cs1)cn2CCCN1CCOCC1`: the growth in experiment [1] was 11.4%; in experiment [2] it was 57.8%; in experiment [3], 52.7%; in experiment [4], 11.9%; in experiment [5], 51.5%; in experiment [6], 14.5%. For the same molecule, the growth is 28.8% in [7], 27.8% in experiment [8], 13.1% in experiment [9] and -1.04% (active) in [10].
For the molecule `C=C(c1ccc(OC)c(/C=C/C(=O)c2ccc3c(c2)OCO3)c1)c1cc(OC)c(OC)c(OC)c1`, the growth in experiment [1] is 32.1%; in experiment [2], 23.4%; in experiment [3], 8.55% (active); in [4], 23.4%; in experiment [5] it was 23%; in [6] it was -26.5% (active). The growth in experiment [7] is 11.6%; in experiment [8] it was 17.7%; in [9] it was 13.3%; in experiment [10] it was 11.1%.
Regarding `COc1ccccc1C(=O)Nc1cccc(NC(=O)c2ccoc2C)c1`, the growth in experiment [1] was 10.3%; in [2] it was 71%; in experiment [3], 43.3%; in [4], 49.6%; in experiment [5], 44.7%; in [6] it was 52.1%. Further, the growth is 40.6% in experiment [7], 47.1% in experiment [8], 10.9% in [9] and 25% in [10].
Turning to `O=[N+]([O-])c1cc(NS(=O)(=O)c2ccccc2)ccc1NS(=O)(=O)c1ccccc1`, the growth in experiment [1] is 99.6%; in [2] it was 119%; in [3] it was 90.4%; in experiment [4], 95.8%; in experiment [5], 112%; in experiment [6] it was 91.4%. The growth in experiment [7] is 129%; in experiment [8], 115%; in experiment [9], 96.3%; in experiment [10], 117%.
Consider `CCOC(=O)c1ccccc1-c1c2ccc(=[N+](C)C)cc-2oc2cc(N(C)C)ccc12`, for which the growth in experiment [1] was 4.77% (active); in experiment [2], 34.5%; in experiment [3] it was 7.33% (active); in [4], 52.1%; in experiment [5], 32%; in [6], 6.36% (active). The growth in experiment [7] is -26.9% (active); in experiment [8], 0.621% (active); in [9], 30.3%; in [10], 31.5%.
With `COc1cc(C(=O)c2c(-c3ccccc3)oc3c(OC)cccc23)cc(OC)c1OC`, the growth in experiment [1] is 53%; in [2] it was 35.3%; in experiment [3] it was 22.1%; in experiment [4], 28.2%; in experiment [5] it was 61.4%; in [6], 17.7%. The growth in experiment [7] is 19.6%; in experiment [8], -28% (active); in experiment [9], 10.2%; in experiment [10] it was 11.4%.
With `C#CCO[C@H]1CC(CC#C)(CC#C)C(=O)[C@@H]2[C@H]1[C@H]1C[C@@H]3[C@@]4(C)CCC[C@@](C)(C(=O)OC)[C@@H]4CC[C@@]23C=C1C(C)C`, the growth in [1] was 97.9%; in experiment [2], 94.7%; in [3] it was 94.1%; in experiment [4] it was -34.5% (active); in experiment [5], 99.2%; in experiment [6], 72.7%. Moreover, the growth in [7] was 41%; in experiment [8] it was 85.7%; in experiment [9], -41.5% (active); in experiment [10], 76.7%.
`O=S(=O)(NCCNc1nccc(-c2c(-c3cccc(O)c3)nc3occn23)n1)c1ccc(Br)cc1`: the growth in [1] was 29.1%; in experiment [2] it was 62.1%; in [3], 35.6%; in experiment [4], 30.8%; in [5], 69.8%; in experiment [6], 29.8%. Besides, the growth is 20.2% in experiment [7], 39.7% in experiment [8], 14.6% in experiment [9] and 10.2% in experiment [10].
For `NC(N)=NS(=O)(=O)c1ccc(NC2=C(I)C(=O)c3ncccc3C2=O)cc1`, the growth in experiment [1] was 106%; in experiment [2], 105%; in experiment [3] it was 101%; in experiment [4], 75.1%; in experiment [5], 118%; in experiment [6], 93.2%. Further, the growth in [7] was 90.4%; in experiment [8], 97.2%; in experiment [9], 107%; in [10], 103%.
`CNCc1cccc2c1OCCOCCOCCNS(=O)(=O)c1ccc(cc1)-c1cnc(N)c(n1)C(=O)N2`: the growth is 30% in experiment [1]; 77.4% in experiment [2]; 19.2% in [3]; 77.6% in [4]; 41.7% in experiment [5]; 54.7% in experiment [6]. Moreover, the growth in [7] was 28.4%; in [8], 51.5%; in [9], 7.66% (active); in [10], 8.14% (active).
